KB-3-1 cytotox – kills parental KB-3-1 adenocarcinoma cells; 400,000 compounds, 1.4% hits; KB-3-1 viability, CellTiter-Glo ATP luminescence, 72 h; AID 1347075; Potency, µM (series often up to 46.1 µM), usual class: cytotoxic; further: on the % scale 0 is the no-effect control and ±100 the full control effect; nearly all actives have a fitted effect of over 60% in size
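KB-3-1 cells, DMEM (no phenol red) + 10% FBS; compound by pin transfer, 72 h, 37 °C. Readout: CellTiter-Glo luminescence after 10 min. Data normalized, curve-fitted.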
TSG101-PTAP inh – blocks PTAP/TSG101 interaction to inhibit HIV-1 budding | Q99816 | Fluorescence polarization, FITC-PTAP peptide / Tsg101 binding | Potency, µM (doses to about 115 µM), inactives show at the highest dose activity change, negative = inhibition, hits mostly inhibitors | 340,000 tested, under 10 active; active means well fitted inhibition curve with a large enough effect in the main read-out, with a control signal flat, not every such curve was filed as active; inconclusive means small, poorly fitted or top-dose-only effect, or effect the other way, or a change in a side signal; inactive means no such curve, though single readings can be large or run the other way; further: % of control where 0% means no effect
Target sequence (Q99816 whole entry, looked up): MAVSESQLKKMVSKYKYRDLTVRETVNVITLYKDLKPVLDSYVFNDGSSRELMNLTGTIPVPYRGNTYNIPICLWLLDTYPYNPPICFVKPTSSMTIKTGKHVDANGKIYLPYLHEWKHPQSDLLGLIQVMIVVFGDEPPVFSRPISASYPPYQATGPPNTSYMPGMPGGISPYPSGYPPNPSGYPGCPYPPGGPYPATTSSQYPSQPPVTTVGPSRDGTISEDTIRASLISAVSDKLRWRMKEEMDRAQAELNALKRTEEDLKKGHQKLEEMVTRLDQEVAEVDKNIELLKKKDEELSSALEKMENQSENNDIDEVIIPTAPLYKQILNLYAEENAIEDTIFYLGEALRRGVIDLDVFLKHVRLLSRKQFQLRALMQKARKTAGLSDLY
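Fluorescence anisotropy tracks displacement of a FITC-tagged PTAP peptide (50 nM) from the Tsg101 binding domain (10 uM), following a 20 min room-temperature incubation at pH 7.5.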
KB-V1 MDR tox – kills drug-selected multidrug resistant KB-V1 cells | Potency, µM (titrated, usually from 46.1 µM), hits mostly cytotoxic | 400,000 compounds, 3.4% hits | KB-V1 MDR cells viability, CellTiter-Glo, 72 h; further: on the % scale 0 is the no-effect control and ±100 the full control effect; nearly all actives have a fitted effect of over 60% in size
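Drug-selected KB-V1 cells, grown in DMEM lacking phenol red with 10% FBS, receive compound titrations; after three days at 37 degrees C, surviving cell ATP is quantified by CellTiter-Glo luminescence and responses normalized and curve-fitted.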
RGS4 inh – inhibitors of human regulator of G protein signaling 4; 390,000 compounds, 0.039% hits; P49798; Transcreener GDP fluorescence polarization, RGS4-accelerated GTP hydrolysis; Potency, µM (doses to about 114 µM), inactives show at the top dose activity change, negative = inhibition, usual class: inhibitors; further: on the % scale 0 is the no-effect control and ±100 the full control effect; nearly all actives have a fitted effect of over 75% in size
Target sequence (P49798 whole entry, looked up): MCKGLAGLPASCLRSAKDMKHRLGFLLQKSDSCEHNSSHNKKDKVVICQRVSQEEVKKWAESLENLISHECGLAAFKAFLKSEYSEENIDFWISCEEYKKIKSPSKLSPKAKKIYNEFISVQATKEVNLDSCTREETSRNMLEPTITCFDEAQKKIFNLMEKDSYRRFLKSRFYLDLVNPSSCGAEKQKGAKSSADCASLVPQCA
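MLSMR compounds (23 nl, pin-transferred) preincubated 10 min at room temperature with a 500nM (2x) first reagent, then RGS4 at 900nM (2x) plus Transcreener GDP mix added; fluorescence polarization (620/688 nm) read before and after 90 min at 30 °C.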
MCF10A rereplic – DNA re-replication induction in MCF 10a cells | MCF 10A DNA re-replication, Hoechst nuclear intensity, 48 h | Potency, µM (top dose mostly 46.1 µM), without a hit: top-dose activity, positive = re-replication, usual class: activators | 350,000 compounds, 2.9% hits; further: % of control where 0% means no effect; nearly all actives have a fitted effect of over 50% in size
SW480 rereplic – inducers of DNA re-replication in SW480 colon cancer cells | SW480 DNA re-replication, Hoechst DNA content imaging, 48 h | 340,000 compounds, 1.8% hits | Potency, µM (series often up to 46.1 µM), for the others: at the highest dose re-replication activation, usual class: activators; further: % of control where 0% means no effect; nearly all actives have a fitted effect of over 55% in size
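Compounds, transferred as 23 nL by pin tool, were incubated with cells for 48 hr; DNA content per nucleus was then quantified by Hoechst staining and fluorescence plate imaging.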
Active calls of the source: *; i = inactive; ? = inconclusive; nt = no result shown; ! = not confirmed by another sample; [ ] = dose if it differs, or a comment. An excerpt weighted towards active compounds, which were near 6.6% of everything screened. Unless noted, the call rests on the fitted dose curve; in most records, active means well fitted curve in the direction sought with a large enough effect; inconclusive means small, poorly fitted or top-dose-only effect, or another doubt; inactive means no such curve, though single readings can be large; an effect the other way counts as inactive or inconclusive. Potency means the concentration at half of the fitted maximal effect.

SMILES | KB-3-1 cytotox | TSG101-PTAP inh | KB-V1 MDR tox | RGS4 inh | MCF10A rereplic | SW480 rereplic
O=C(Nc1ccc2c(c1)OCCO2)c1ccc(Br)s1 | 18µM* | -2% | 13µM* | -8% | ? | 107%
Brc1ccc2c(c1)-c1ccccc1C1=NCCN12 | ? | nt | 10µM* | nt | nt | nt
CCn1c(NC(=O)c2ccc(C)cc2)c2ccccc2nc1=O | i | -2% | 12µM* | 11% | 7% | -2%
CCCOC(=O)C1=C(C)NC2=C(C(=O)CCC2)C1c1cccs1 (configuration not stated) | i | -5% | 23µM* | 1% | 1% | 0%
COc1cc(-c2nc3ccc(Cl)cn3c2Nc2ccc3c(c2)OCCO3)ccc1O | i | nt | i | 1% | nt | nt
CC(=O)Nc1nnc(SCc2cc(=O)c3cccc(Cl)c3[nH]2)s1 | nt | nt | nt | -15% | nt | nt
CCOC(=O)c1c(C)[nH]c(C)c1C(=O)COC(=O)c1c(OC)cccc1OC | i | 1% | i | 12% | 8% | -8%
CC(OCC(O)CN(C)CCOc1ccccc1)c1ccc(Cl)cc1 (configuration not stated) | i | -3% | 16µM* | -32% | -1% | -1%
Cc1ccc(S(=O)(=O)Nc2cccc(Cl)c2)cc1NC(=O)c1cccnc1 | i | -1% | i | -8% | ? | ?
OCC1(Cc2cccc(C(F)(F)F)c2)CCN(Cc2cc3ccccc3o2)CC1 | ? | -1% | ? | -19% | 23µM* | ?
CC(C)NC(=O)CCC(=O)N1Cc2ccccc2Oc2ncccc21 | i | nt | ? | -23% | nt | nt
O=c1c2ccccc2nc(-c2ccco2)n1CCCn1ccnc1 | i | -8% | 8.2µM* | -5% | -8% | -3%
Cc1cccc(CSc2nc3c(c(=O)[nH]2)C(c2cccc(O)c2)CC(=O)N3)c1 (configuration not stated) | ? | nt | i | 0% | nt | nt
Cc1ccc(SCCC(=O)Nc2ccccc2C(=O)N2CCOCC2)cc1 | i | -14% | 23µM* | 34% | -10% | -6%
COc1cc(S(=O)(=O)N2CCOCC2)ccc1NC(=O)CN1c2cccc3cccc(c23)S1(=O)=O | i | -4% | ? | -1% | -2% | -6%
Cc1cc(C(=O)N/N=C2\CC(=O)CC(C)(C)C2)c(C)n1-c1ccc(F)cc1 | i | 0% | ? | -11% | 8% | 3%
Cc1ccccc1NC(=O)N1CCCC(c2nc(-c3ccc(C(C)C)cc3)no2)C1 (configuration not stated) | 18µM* | -7% | i | -16% | 15µM* | 2%
CCOC(=O)N1CCN(C(=O)CSCc2ccc(C)cc2)CC1 | i | -5% | i | 11% | -2% | 0.18µM*
CCOC(=O)C(Sc1nnc2c3ccccc3n(CC)c2n1)C(=O)OCC | ? | -3% | 13µM* | -20% | 6% | 5%
COc1ccc2cc3[n+](cc2c1OC)CCc1cc2c(cc1-3)OCO2 | 7.3µM*! | -2% | i | 7% | -5% | -1%
COc1ccccc1-c1cc(C(F)(F)F)nc(N2CCCC2)n1 | i | 1% | i | 33% | 26µM* | 18%
COC(=O)C1=C[C@@H](C(=O)OC)C2C3=C(C(=O)[C@]2(C)NC(=O)c2ccccc2)[C@H](C)[C@@H]2C(=O)N(C)C(=O)[C@@H]2[C@@H]3C1 (some centres not stated) | nt | nt | nt | -4% | nt | nt
Cc1cc(NCc2ccccc2)nc(-c2ccccc2O)n1 | ? | -1% | 16µM* | -9% | ? | -4%
Cc1ccccc1Cn1nc(C)c(NC(=O)c2cc(-c3ccco3)on2)c1C | i | -2% | i | ? | 3% | 5%
Cc1c(C(=O)N2CCN(c3cccc(Cl)c3)CC2)cccc1[N+](=O)[O-] | i | -3% | i | -32%[11.4 µM] | 2% | 3%
SMILES | KB-3-1 cytotox | TSG101-PTAP inh | KB-V1 MDR tox | RGS4 inh | MCF10A rereplic | SW480 rereplic
COc1ccc(-n2c(C)nc3cc(C(=O)NCc4ccc5c(c4)OCO5)ccc32)cc1 | i | -8% | i | 5% | 1% | 2%
COc1ccc(C2/C=C\CN(C(=O)c3ccc(C)cc3)[C@H](Cc3ccccc3)C(=O)N2Cc2ccc(F)cc2)cc1 (some centres not stated) | 12µM* | -18% | ? | -25% | ? | 1%
Oc1cc(OCc2ccccc2)ccc1-c1[nH]ncc1-c1ccccc1 | i | -1% | i | 2% | 23µM* | 1%
COc1ccccc1-n1nc(-c2ccccc2)c2cnc3cc(C(F)(F)F)ccc3c21 | i | nt | i | 9% | nt | nt
COc1ccc(S(=O)(=O)Nc2ccccc2N2CCOCC2)cc1OC | i | 0% | 23µM* | -6% | -5% | -6%
O=C(Nc1ccccc1F)C(Cc1ccccc1)N1Cc2ccccc2C1=O (configuration not stated) | nt | nt | nt | 9% | nt | nt
COc1ccc(CNC(=O)CCn2c(=O)oc3ccccc32)cc1 | i | -6% | i | -38% | 2% | 1%
COCCSc1nnc(NC(=O)Cc2ccc(OC)c(OC)c2)s1 | ? | -6% | ? | 4% | 10% | 23µM*
Cc1ccc(SC2=C(Sc3ccc(C)cc3)C(=O)c3ccccc3C2=O)cc1 | i | -4% | i | -79%[56.9 µM] | 3.3µM* | 8.2µM*
Cc1noc(C)c1COc1ccc(C(=O)NNC(=O)c2ccccc2)cc1 | 4.6µM* | -2% | 7.3µM* | 4% | 21µM* | 13µM*
O=C1CC(N2CCOCC2)C(=O)N1Cc1ccc(N2CCCC2=O)cc1 (configuration not stated) | i | -4% | i | 6% | -5% | -6%
CCN1CCN(C(=O)c2ccc3c(c2)N(Cc2ccc(Cl)cc2)C(=O)c2ccccc2S3=O)CC1 (configuration not stated) | i | nt | i | -12% | nt | nt
CCCCCCN1C[C@H](n2cc(COC(=O)c3ccccc3)nn2)[C@@H](O)C[C@@H]1c1ccc(OC)cc1 | i | nt | i | nt | nt | nt
CCN1CCN(C2=C(NS(=O)(=O)c3ccc(C)cc3)C(=O)c3ccccc3C2=O)CC1 | ? | -11% | ? | -18% | 12% | 21µM*
COc1ccc(NC(=O)CSc2ncc3c(n2)-c2ccccc2N(Cc2ccc(C)cc2)S3(=O)=O)cc1Cl | i | nt | i | 3% | nt | nt

Assay outcomes from PubChem.
